# Source: PubChem BioAssay AID504332 (National Center for Advancing Translational Sciences (NCATS), 2011)
# The campaign covered roughly 350,000 compounds. About 31,000 (8.9%) were called active. Roughly 15% stayed inconclusive and do not appear here. Shown is part of a subset that was picked to be rich in actives. A call without a number means that no potency is given here. Values without a mark were called inactive. Calls follow the shape of the dose curve; as a rule, active = well fitted inhibition curve with a large enough effect; inconclusive = small, poorly fitted or top-dose-only effect; inactive = no such curve, though single readings can be large or run the other way.
# Target: Histone-lysine N-methyltransferase EHMT2 (Homo sapiens) (UniProt Q96KQ7)
# Sequence (Q96KQ7 913-1193 limits assumed): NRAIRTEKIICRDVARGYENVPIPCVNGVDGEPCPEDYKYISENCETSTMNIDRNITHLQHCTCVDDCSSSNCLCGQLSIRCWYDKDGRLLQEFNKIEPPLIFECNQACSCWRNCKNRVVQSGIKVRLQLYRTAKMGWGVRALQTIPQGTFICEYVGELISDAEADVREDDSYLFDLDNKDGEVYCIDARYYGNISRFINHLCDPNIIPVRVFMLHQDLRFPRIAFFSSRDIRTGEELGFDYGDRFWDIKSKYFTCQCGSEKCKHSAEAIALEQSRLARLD
# Assay: qHTS Assay for Inhibitors of Histone Lysine Methyltransferase G9a; also: nearly all actives have a fitted effect of over 75% in size
# Settings: G9a H3K9 monomethylation, AlphaScreen, 2 h; series mostly up to 59 µM
# In short: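 Step 1: enzyme (final 20 nM) with compound, 15 min RT. Step 2: substrate peptide 500 nM and SAM 20 uM, 2 h RT. Step 3: anti-H3K9me1 antibody and AlphaScreen beads, 10 min, then plate read.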
# Potency is read from the fitted curve at half-maximal effect.
SMILES,"activity, negative = inhibition",Potency
COCCNC(=O)CSc1nc(-c2ccccc2)[nH]c1-c1ccc(C)cc1,,inactive
COc1ccc(CNS(=O)(=O)c2cc3c4c(c2)CCN4C(=O)CC3)cc1,,inactive
Cc1cc(O)c(NC(=O)c2ccc(C)c([N+](=O)[O-])c2)cc1C,,inactive
C[C@H](NC(=O)c1[nH]cnc1C(=O)Nc1nccs1)c1ccccc1,8.27% [at 0.501 µM],
COCCCn1c(SCC(=O)NC2CCCC2)nnc1-c1ccccc1,23% [at 102 µM],
Cc1ccccc1NC(=S)NNC(=O)c1cccc(Br)c1,,inactive
O=C(NC(Cc1ccccc1)C(=O)N1CCCC(C(F)(F)F)C1)c1ccccc1 (stereo unspecified),,inactive
C=CCn1c(SCC(=O)/C(C#N)=C(\C)N)nc2sc(C)c(C)c2c1=O,,inactive
FC(F)(F)Oc1ccc(NC(=S)NCc2ccccc2)cc1,,inactive
COc1ccc2nc(Nc3nc(-c4ccncc4)cs3)sc2c1,,inactive
COC(=O)c1ccccc1NC(=O)c1ccc2c(=O)n3c(nc2c1)CCCCC3,,inactive
Cc1ccc2c(c1)C1CN(C)CCC1N2S(=O)(=O)c1ccc(Oc2ccc([N+](=O)[O-])cc2)cc1 (stereo unspecified),,35.5 µM (active)
Cc1ccc(CC2CC(=O)N(c3ccc4c(c3)OCCO4)C2=O)cc1 (stereo unspecified),,inactive
Cc1onc(-c2ccccc2)c1C(=O)Nc1ccccc1C#N,,inactive
CS(=O)(=O)N1CCN=C1SCc1ccc(F)cc1,,inactive
Cc1cc(C#N)c(SCC(N)=O)nc1-c1ccc(F)cc1,,12.6 µM (active)
COCCCNC(=O)c1ccc(NC(=O)c2nsc3ccccc23)cc1,,inactive
Cc1cc(N2CCOCC2)nc2ccc(NC(=S)N3CCN(Cc4ccccc4)CC3)cc12,,50.1 µM (active)
COc1ccc(N2CCN(c3ccc([N+](=O)[O-])cc3Cl)CC2)cc1,,7.94 µM (active)
COc1cccc2cc(C(N)=O)/c(=N\NC(=O)c3ccccc3)oc12,,inactive
CC1CCCN(CC(=O)Nc2cc(Cl)ccc2Oc2ccccc2)C1 (stereo unspecified),-0.626% [at 102 µM],

SMILES,"activity, negative = inhibition",Potency
CN(CCc1ccccn1)C(=O)c1ccc(OC2CCN(CCc3ccccc3)CC2)cc1,21.6% [at 102 µM],
Cc1ccc(NNC(=O)c2cccs2)cc1Cl,,8.91 µM (active)
CN(CC(=O)NCCc1ccc(F)cc1)CC(=O)Nc1ccc(F)c(F)c1F,,inactive
O=S1(=O)CCN(Cc2ccccc2Cl)CC1,,inactive
O=C(Nc1cccc2cccnc12)c1cccc(Cl)c1,,inactive
CSc1ccccc1-c1nnc(NC(=O)c2ccc3c(c2)OCCO3)o1,,inactive
CCOC(=O)C1CCN(C(=O)COC(=O)C2CCN(S(=O)(=O)c3ccc4c(c3)OCCO4)CC2)CC1,-35.2% [at 102 µM],
CC(=O)Nc1ccc(S(=O)(=O)N2CCN(C3CCCCCCC3)CC2)cc1,,inactive
CC(=O)c1ccc(N2CCN(c3nc4c(S(=O)(=O)c5ccccc5)nnn4c4ccc(Cl)cc34)CC2)cc1,,inactive
CC(=O)Nc1ccc(SC[C@H](Cc2ccccc2)N2CC[C@@H](C)CCC2=O)cc1,-3.36% [at 0.501 µM],
CN(Cc1ccccc1)Cc1ccccc1F,,8.91 µM (active)
Cc1ccc(S(=O)(=O)N(C)C)cc1NC(=O)COC(=O)/C=C/c1cccs1,,28.2 µM (active)
OCC(CO)NC1C[C@](O)(CO)[C@@H](O)[C@H](O)[C@H]1O (stereo partly specified),,inactive
O=C(CN1CCCCCC1)Nc1ccc(Br)cc1[N+](=O)[O-],,35.5 µM (active)
COc1cc(CN2CCC(n3nccc3NC(=O)CCCc3ccccc3)CC2)ccc1O,,70.8 µM (active)
Cc1nnc(NC(=O)c2ccc3nccnc3c2)s1,,50.1 µM (active)
COc1ccc(N2CCN(C(=O)COC(=O)c3cccc(S(=O)(=O)Nc4ccccc4OC)c3)CC2)cc1,,15.8 µM (active)
O=C(CNC(=O)c1cccnc1)N/N=C/c1cc(Br)c(O)c(Br)c1,,inactive
O=C(CNC(=O)c1ccccc1Br)NNC(=O)c1cccs1,,inactive
O=C(c1ccco1)N1CCN(C(=O)c2cc(-c3ccccc3F)no2)CC1,,inactive
Cc1cccc(-n2ncc(Cl)c(Cl)c2=O)c1,,inactive

SMILES,"activity, negative = inhibition",Potency
O=C(C1CCCN(S(=O)(=O)c2ccc([N+](=O)[O-])cc2)C1)N1CCCCC1 (stereo unspecified),,inactive
COc1ccc(CNC(=O)CCc2c(C)nn(-c3ccc(N4CCCC4)nn3)c2C)cc1,,inactive
Cc1ccc(C)c2[nH]c(=O)c(CCNC(=O)c3cccs3)cc12,,inactive
CN(c1ccccc1)S(=O)(=O)c1cccc(C(=O)NNC(=O)c2ccncc2)c1,,inactive
Cc1ccc(CNC(=O)C(=O)c2cn(CC(=O)N3CCCC3)c3ccccc23)cc1,,inactive
CC1CCN(S(=O)(=O)c2ccc3c(ccn3CCC(=O)NCc3ccc(N(C)C)cc3)c2)CC1,,10 µM (active)
Cc1n[nH]c(=O)nc1N/N=C/c1cccs1,,inactive
COc1cccc(C2Nc3cccc4cccc(c34)N2)c1,,20 µM (active)
O=C(/C=C/c1ccc([N+](=O)[O-])o1)NNC(=O)c1ccc(F)cc1,,inactive
COc1ccc(NC(=O)CSc2nccn2C2CCCC2)cc1OC,,inactive
CCS(=O)(=O)c1ccc(-c2cccc(NC(=O)c3ccc(Br)o3)c2)nn1,,inactive
O=C(Cc1ccccc1)NNC(=O)C1CCN(c2ncccn2)CC1,2.95% [at 102 µM],
Cc1ccc(NC(=O)NC(C)c2c(-n3cccc3)sc(C)c2C)c(C)c1 (stereo unspecified),,inactive
CCc1ccc(Nc2nn3c(=O)c4cc5c(cc4nc3s2)OCO5)cc1,,inactive
COc1ccc2cc(S(=O)(=O)Nc3ccccn3)ccc2c1,,inactive
C/C(=N\NS(=O)(=O)c1cccc([N+](=O)[O-])c1)c1cc2ccccc2o1,,12.6 µM (active)
CCOc1ccc(/C=C(\C#N)c2nc3ccccc3c(=O)[nH]2)cc1OC,,inactive
CCN(CC)C(=O)CSc1nc2ccsc2c(=O)n1Cc1ccccc1Cl,,inactive
CCc1noc(C)c1C(=O)Oc1ccc(N(C)S(=O)(=O)c2ccc(C)c(C)c2)cc1,15.4% [at 12.7 µM],
